The results in this text go back to PubChem BioAssay (Tox21).

Where “and” joins values, the source holds several entries; their conditions need not be identical. Equal entries are not always repeated. A number with no mark means an inactive call. Inconclusive results are not listed. Calls of active or inactive are those of the source. Unless noted, calls follow the shape of the dose curve; as a rule, active = well fitted curve in the direction sought with a large enough effect in the repeat runs; inconclusive = weak or mixed curves; inactive = no such curve, though single readings can be large; an effect the other way counts as inactive or inconclusive.

The target in assay [1] is Progesterone receptor (Homo sapiens) (UniProt P06401). Put plainly: qHTS assay to identify small molecule agonists of the progesterone receptor (PR) signaling pathway (AID 1346784; calls by dose curve; also: nearly all actives have a fitted effect of over 30% in size). In a few lines:
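Fluorescence from LiveBLAzer B/G FRET substrate cleavage (2 hr, RT) reported PR activation in PR-UAS-bla HEK 293T cells treated 16 hr at 37C/5% CO2 with compounds; medium contained 2% charcoal-stripped FBS.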
On the technique in general: In qHTS, concentration-response curves come from the screen itself.

Assay [2] shares this target. Put plainly: qHTS assay to identify small molecule antagonists of the progesterone receptor (PR) signaling pathway (AID 1346795; active = well fitted inhibition curve with a large enough effect in the signal ratio in the repeat runs, not every such curve was filed as active; the % refers to the signal ratio; also: potency is read from the fitted curve at half-maximal effect). In a few lines: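 Fluorescence intensity measured 2 hr after adding beta-lactamase FRET substrate to PR-UAS-bla HEK293T cells that had been co-treated 16 hr with compound and 1 nM R5020 (final concentration) in 2% charcoal-stripped FBS.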

A short description of assay [3]: qHTS assay to identify small molecule antagonists of the progesterone receptor (PR) signaling pathway - cell viability counter screen (AID 1346798). Also: nearly all actives have a fitted effect of over 50% in size. Also: potency is read from the fitted curve at half-maximal effect. In a few lines: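 CellTiter-Glo luminescence; PR-UAS-bla HEK293T, 3,000 cells/well; compound + R5020, 16 hr, 37C/5% CO2; 30 min RT before read.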
Assay [4] is described as follows: qHTS assay to identify small molecule agonists of the progesterone receptor (PR) signaling pathway - cell viability counter screen (AID 1346799; calls by dose curve; also: nearly all actives have a fitted effect of over 45% in size; also: potency is read from the fitted curve at half-maximal effect). In a few lines:
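In parallel with the beta-lactamase readout, cytotoxicity toward PR-UAS-bla HEK293T cells was measured by CellTiter-Glo luminescence following 16 hr compound incubation in 2% charcoal-stripped FBS medium.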

A short description of assay [5]: qHTS assay to identify small molecule antagonists of the TGF-beta/Smad signaling pathway - cell viability counter screen (AID 1346824). Also: nearly all actives have a fitted effect of over 50% in size. Also: potency is read from the fitted curve at half-maximal effect. In a few lines:
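Cytotoxicity counter-screen run in the same wells as the beta-lactamase Smad reporter read: CellTiter-Glo luminescence after 30 min at room temperature. HEK 293T SBE-bla cells had 5 hr compound exposure at 37 C with TGF-beta1 (0.25 ng/mL stock).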

Assay [6] in a line: qHTS assay to identify small molecule agonists of the TGF-beta/Smad signaling pathway (AID 1346859; active = well fitted activation curve with a large enough effect in the signal ratio in the repeat runs, not every such curve was filed as active; the % refers to the signal ratio; also: series mostly up to about 77 µM). In a few lines: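 After overnight seeding, SBE-bla HEK 293T cells are dosed with compounds in DMSO and kept 5 hr at 37 C, 5% CO2. LiveBLAzer-type FRET substrate is then applied for 2 hr at room temperature.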
Assay [7] has as its target Thyrotropin-releasing hormone receptor (Homo sapiens) (UniProt P34981). Briefly: qHTS assay to identify small molecule antagonists of the thyrotropin-releasing hormone receptor (TRHR) signaling pathway (AID 1346877; active = well fitted inhibition curve with a large enough effect in the repeat runs, not every such curve was filed as active; also: series mostly up to about 51 µM). In a few lines:
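Cells (TRHR-HEK293) are plated and kept 18 h at 37 °C/5% CO2. A calcium-sensitive dye is added for 2 h, compound follows for 5 min at room temperature, and TRH is then given at 1 nM final.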

Assay [8] is described as follows: Caspase-3/7 induction in HepG2 cells by small molecules, qHTS assay (AID 1346978). Also: nearly all actives have a fitted effect of over 15% in size. In a few lines: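 Caspase-3/7 induction was measured by Caspase-Glo 3/7 luminescence (30 min, room temperature) after a 17 hr compound exposure of wild-type HepG2 cells seeded at 2,000 per well and pre-incubated 5 hr.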
Assay [9] in a line: Caspase-3/7 induction in CHO-K1 cells by small molecules, qHTS assay (AID 1346980). Also: nearly all actives have a fitted effect of over 15% in size. In a few lines:
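Luminescent Caspase-Glo 3/7 read (30min, room temperature) quantified apoptosis induction. Cells were wild-type CHO-K1, treated with compound for 17hr at 37 C and 5% CO2.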

In assay [10] the target is Nuclear receptor subfamily 1 group I member 2 (Homo sapiens) (UniProt O75469). Put plainly: Human pregnane X receptor (PXR) small molecule agonists, qHTS assay (AID 1346982). Also: nearly all actives have a fitted effect of over 35% in size. Also: potency is read from the fitted curve at half-maximal effect. In a few lines: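 Agonist mode qHTS: PXR-Luc HepG2 cells plated 5 hr before DMSO-dissolved compounds were pinned in, cultured 24 hr at 37 C, 5% CO2; ONE-Glo luminescence readout.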
Assay [11] concerns the target Nuclear receptor subfamily 1 group I member 2 (Rattus norvegicus) (UniProt Q9R1A7). Put plainly: Rat pregnane X receptor (rPXR) activation by small molecules, qHTS assay (AID 1346983). Also: nearly all actives have a fitted effect of over 20% in size. The settings on record: rPXR luciferase reporter cells, One-Glo luminescence, 24 h; stronger effect = higher value. In a few lines: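 Luminescent readout (One-Glo luciferase, 30 min room temperature) followed 24 hr compound treatment at 37 C of rPXR cells plated 2,000 per well and preincubated 5hr; qHTS format with compounds delivered in DMSO.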

The target in assay [12] is Nuclear receptor subfamily 1 group I member 2 (Homo sapiens) (UniProt O75469). Briefly: CYP3A4 induction through human pregnane X receptor (PXR) by small molecules, qHTS assay (AID 1346984). Also: nearly all actives have a fitted effect of over 40% in size. In a few lines:
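Steps: seed DPX-2 cells, 5 hr at 37C; pin-transfer compounds; 24 hr at 37C; add Luciferin-IPA (3uM final), 3 hr at 37C; add One-Glo, 30 min RT; read luminescence.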

For assay [13] the target is unchanged. Put plainly: Human pregnane X receptor (PXR) activation by small molecules, qHTS assay (AID 1346985). Also: nearly all actives have a fitted effect of over 40% in size. In a few lines:
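DPX-2 cells (HepG2 co-transfected with a PXR response element and a CYP3A4-promoter luciferase construct) were seeded at 2,000 per well, rested 5 hr at 37C, then exposed to DMSO-dissolved compounds for 24 hr. Activation was read as luciferase luminescence.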

Assay [14] concerns the target Acetylcholinesterase (Homo sapiens) (UniProt P22303). Put plainly: Acetylcholinesterase (AChE) small molecule antagonists: colormetric cell-based qHTS assay (AID 1347395; calls by dose curve; also: nearly all actives have a fitted effect of over 30% in size; also: potency is read from the fitted curve at half-maximal effect). In a few lines:
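Homogeneous whole-cell format. SH-SY5Y cells seeded overnight, dosed with compound (30 min, 37 C, 5% CO2), then given DTNB/acetylthiocholine cocktail for 90 min at 37 C; colorimetric signal.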

Assay [15] in a line: qHTS assay to identify small molecule agonists of the estrogen receptor alpha (ER-alpha) signaling pathway in the presence of an antagonist - cell viability counter screen (AID 1259386).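 Also: cells exposed to compounds for 22 h at 37 °C before the viability read; nearly all actives have a fitted effect of over 30% in size.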 Also: potency is read from the fitted curve at half-maximal effect. In a few lines: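 Cells are starved of estrogens for 5 days in charcoal-stripped serum, seeded for 24hr and co-treated with ICI-182,780 (10.0nM final) and test compounds. After 22hr at 37C, viability is read as CellTiter-Fluor fluorescence.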

Assay [16] in a line: qHTS assay to identify small molecule agonists of the TGF-beta/Smad signaling pathway - cell viability counter screen (AID 1346829). Also: nearly all actives have a fitted effect of over 45% in size. Also: potency is read from the fitted curve at half-maximal effect. In a few lines: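 Compound-treated SBE-bla HEK 293T cells (5 hr, 37 C) were assessed for viability with CellTiter-Glo in parallel with the reporter read.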
For assay [17], the target named is Thyrotropin-releasing hormone receptor (Homo sapiens) (UniProt P34981). Briefly: qHTS assay to identify small molecule agonists of the thyrotropin-releasing hormone receptor (TRHR) signaling pathway (AID 1346891; calls by dose curve;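 also: HEK293 cells expressing TRHR with calcium dye readout; series mostly up to about 58 µM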). In a few lines:
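Compounds were tested as agonists at 15 concentrations, in triplicate, on TRHR-Hek293 cells; calcium-sensitive dye fluorescence was recorded for 3 min following addition.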

A short description of assay [18]: Human pregnane X receptor (PXR) small molecule agonists, qHTS cell viability counter screen (AID 1346977). Also: nearly all actives have a fitted effect of over 50% in size. Also: potency is read from the fitted curve at half-maximal effect. In a few lines: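 Viability counter screen: CellTiter-Fluor signal in PXR-Luc HepG2 cells, 24hr compound exposure, 37C, 5% CO2.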
Assay [19] can be described thus: Caspase-3/7 induction in HepG2 cells by small molecules, qHTS cell viability counter screen (AID 1346981). Also: nearly all actives have a fitted effect of over 30% in size. Also: potency is read from the fitted curve at half-maximal effect. In a few lines:
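Steps: seed 2,000 HepG2 cells per well; incubate 5 hr at 37 C; pin-add compounds in DMSO; incubate 16 hr; add CellTiter-Fluor; after 1 hr at 37 C and 5% CO2, read fluorescence.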

Assay [20] can be described thus: Caspase-3/7 induction in CHO-K1 cells by small molecules, qHTS cell viability counter screen (AID 1346979). Also: nearly all actives have a fitted effect of over 35% in size. Also: potency is read from the fitted curve at half-maximal effect. In a few lines:
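Viability readout by fluorescence (CellTiter-Fluor) on wild-type CHO-K1 cells exposed for 16hr at 37C and 5% CO2 to compounds delivered in DMSO; reagent incubated 1hr before reading.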
% is scaled to controls: 0 for no effect and ±100 for the full control effect.

Progesterone receptor (Homo sapiens), sequence (P06401 whole entry, looked up): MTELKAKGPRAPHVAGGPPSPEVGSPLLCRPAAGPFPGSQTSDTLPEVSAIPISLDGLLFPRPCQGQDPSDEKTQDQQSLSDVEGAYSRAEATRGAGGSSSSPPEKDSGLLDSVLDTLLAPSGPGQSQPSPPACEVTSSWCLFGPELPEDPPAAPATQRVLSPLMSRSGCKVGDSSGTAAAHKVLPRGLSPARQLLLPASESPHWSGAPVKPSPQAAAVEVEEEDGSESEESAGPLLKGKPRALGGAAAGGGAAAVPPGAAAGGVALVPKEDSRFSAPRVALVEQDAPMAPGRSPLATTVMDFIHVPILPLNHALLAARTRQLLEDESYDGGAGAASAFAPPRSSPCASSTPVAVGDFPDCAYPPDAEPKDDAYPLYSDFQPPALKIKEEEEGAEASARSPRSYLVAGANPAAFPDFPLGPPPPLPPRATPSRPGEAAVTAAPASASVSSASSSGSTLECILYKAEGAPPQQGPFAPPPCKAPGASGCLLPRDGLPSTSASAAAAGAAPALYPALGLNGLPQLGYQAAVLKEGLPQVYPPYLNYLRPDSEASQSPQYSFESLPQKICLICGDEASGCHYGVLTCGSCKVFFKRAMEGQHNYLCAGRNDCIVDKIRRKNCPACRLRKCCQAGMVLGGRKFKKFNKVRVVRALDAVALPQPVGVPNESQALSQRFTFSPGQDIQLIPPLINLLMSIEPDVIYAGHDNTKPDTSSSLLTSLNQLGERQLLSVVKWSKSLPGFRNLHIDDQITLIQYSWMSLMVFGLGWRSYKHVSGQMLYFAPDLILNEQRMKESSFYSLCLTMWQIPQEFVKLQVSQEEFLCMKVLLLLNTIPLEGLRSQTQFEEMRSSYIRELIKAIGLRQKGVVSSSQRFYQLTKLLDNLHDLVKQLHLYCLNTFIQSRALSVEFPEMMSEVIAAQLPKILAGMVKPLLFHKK
Nuclear receptor subfamily 1 group I member 2 (Homo sapiens), sequence (O75469 whole entry, looked up): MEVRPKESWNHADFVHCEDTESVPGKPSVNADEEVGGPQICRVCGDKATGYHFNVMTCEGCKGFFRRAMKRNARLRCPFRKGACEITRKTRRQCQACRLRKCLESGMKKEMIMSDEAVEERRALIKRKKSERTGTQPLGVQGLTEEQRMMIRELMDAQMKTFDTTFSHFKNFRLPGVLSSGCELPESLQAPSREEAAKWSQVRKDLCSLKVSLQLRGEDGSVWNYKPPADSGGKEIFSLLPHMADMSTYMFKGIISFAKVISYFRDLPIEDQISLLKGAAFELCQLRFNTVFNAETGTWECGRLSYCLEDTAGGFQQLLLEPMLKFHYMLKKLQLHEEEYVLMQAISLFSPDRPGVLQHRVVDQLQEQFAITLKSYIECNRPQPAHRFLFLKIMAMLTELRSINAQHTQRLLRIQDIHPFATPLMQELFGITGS
Acetylcholinesterase (Homo sapiens), sequence (P22303 whole entry, looked up): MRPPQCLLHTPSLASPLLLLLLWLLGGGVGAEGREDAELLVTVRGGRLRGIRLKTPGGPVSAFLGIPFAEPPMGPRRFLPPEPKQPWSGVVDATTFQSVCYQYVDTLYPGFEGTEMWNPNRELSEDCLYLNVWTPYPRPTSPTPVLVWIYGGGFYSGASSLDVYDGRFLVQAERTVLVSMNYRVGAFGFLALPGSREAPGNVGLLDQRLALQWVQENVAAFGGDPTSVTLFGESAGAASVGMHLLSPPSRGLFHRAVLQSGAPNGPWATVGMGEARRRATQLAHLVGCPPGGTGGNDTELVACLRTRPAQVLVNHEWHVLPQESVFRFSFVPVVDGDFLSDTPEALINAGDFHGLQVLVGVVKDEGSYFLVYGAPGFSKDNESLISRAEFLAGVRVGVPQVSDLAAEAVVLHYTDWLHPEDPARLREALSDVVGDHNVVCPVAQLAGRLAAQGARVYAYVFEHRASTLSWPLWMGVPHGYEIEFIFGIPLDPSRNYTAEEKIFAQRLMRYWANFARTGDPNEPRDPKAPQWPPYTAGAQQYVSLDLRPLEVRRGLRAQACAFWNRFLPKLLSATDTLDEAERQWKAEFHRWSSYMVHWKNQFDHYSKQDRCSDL
Thyrotropin-releasing hormone receptor (Homo sapiens), sequence (P34981 whole entry, looked up): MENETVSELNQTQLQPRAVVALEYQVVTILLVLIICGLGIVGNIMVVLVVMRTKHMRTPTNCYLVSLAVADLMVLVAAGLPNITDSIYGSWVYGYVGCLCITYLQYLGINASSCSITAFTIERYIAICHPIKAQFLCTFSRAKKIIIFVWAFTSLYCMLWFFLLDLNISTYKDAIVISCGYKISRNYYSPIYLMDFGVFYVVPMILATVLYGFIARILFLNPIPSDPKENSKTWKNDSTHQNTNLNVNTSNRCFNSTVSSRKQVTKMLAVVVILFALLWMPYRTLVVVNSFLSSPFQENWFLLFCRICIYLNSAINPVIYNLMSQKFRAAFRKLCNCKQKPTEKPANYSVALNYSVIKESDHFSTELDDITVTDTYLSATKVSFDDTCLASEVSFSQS
Nuclear receptor subfamily 1 group I member 2 (Rattus norvegicus), sequence (Q9R1A7 whole entry, looked up): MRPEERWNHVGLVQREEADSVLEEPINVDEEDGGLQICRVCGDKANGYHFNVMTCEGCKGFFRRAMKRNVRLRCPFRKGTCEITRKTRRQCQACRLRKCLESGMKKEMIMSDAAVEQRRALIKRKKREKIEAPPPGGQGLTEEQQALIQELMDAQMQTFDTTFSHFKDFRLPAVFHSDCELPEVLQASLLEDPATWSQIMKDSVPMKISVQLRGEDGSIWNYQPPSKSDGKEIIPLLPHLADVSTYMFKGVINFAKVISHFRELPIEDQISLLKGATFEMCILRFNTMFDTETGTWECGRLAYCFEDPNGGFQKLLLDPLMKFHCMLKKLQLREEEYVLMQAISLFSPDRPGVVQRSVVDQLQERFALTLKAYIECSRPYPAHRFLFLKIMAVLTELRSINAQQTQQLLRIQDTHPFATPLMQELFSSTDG

Regarding `CC(C)(C)NCC(O)c1cc(Cl)c(N)c(C(F)(F)F)c1` (centres undefined), the Potency entry in assay [1], in assay [2], in [3], in assay [4], in assay [5] and in [7] was “inactive” throughout. The Potency result in assay [8], in [9], in [10], in assay [13] and in assay [14] was “inactive” each time. Moreover, the result in assay [6] and in assay [12] was inactive. Further, the max activation in assay [11] is 8.47%.

As to `CCNC(=O)NC(=O)/C(C#N)=N/OC`, the Potency result in [15], in assay [5], in assay [16], in assay [7], in assay [18] and in [8] was “inactive” throughout. In addition, the Potency result in assay [9], in assay [19] and in assay [14] was “inactive” throughout. For the same molecule, the outcome in [6] and in assay [17] was inactive.

In the case of `O=C(N[C@H]1CN2CCC1CC2)c1ccc2c(c1)OCCO2`, the Potency entry in assay [2], in assay [3], in assay [4], in assay [5], in assay [16] and in assay [7] was “inactive” each time. Moreover, the Potency result in [18], in [8], in assay [20], in assay [9], in assay [19] and in [10] was “inactive” in each case. In addition, the result in [6] was inactive.

Take `N#CC(C#N)=Cc1ccc(O)c(O)c1`: the Potency entry in assay [15], in [1], in [5], in assay [16], in [7] and in assay [18] was “inactive” throughout. The Potency result in [8], in assay [19], in assay [10] and in assay [14] was “inactive” throughout. The result in [6] and in assay [17] was inactive.

With `C[CH2][Hg][S]c1ccccc1C(=O)O`, the Potency was 13.7 µM (active) and 21.1 µM (active) in assay [15]; 1.54 µM (active) and 3.35 µM (active) in assay [2]; 1.93 µM (active) and 6.68 µM (active) in assay [4]; 43.6 µM (active) and 19 µM (active) in assay [5]; 3.44 µM (active) and 6.68 µM (active) in assay [18]; 1.72 µM (active) and 1.88 µM (active) in assay [20]. Moreover, the Potency in assay [19] was 12.2 µM (active) and 13.3 µM (active). The Potency result in assay [16] and in assay [8] was “inactive” each time. In addition, the max activation in assay [11] was -14.1%.

With `[Cl-].[Cl-].[Hg+2]`, the Potency in assay [15] is 54.2 µM (active) and 27.3 µM (active); in assay [3], 4.83 µM (active) and 2.43 µM (active); in assay [4] it was 5.42 µM (active) and 2.17 µM (active); in assay [16], 54.7 µM (active) and 54.9 µM (active); in assay [18], 7.08 µM (active) and 6.11 µM (active); in [20], 483 nM (active) and 2.43 µM (active). Moreover, the Potency entry in assay [8] and in [9] was “inactive” each time. Further, in [11], the max activation was -4.43%.

Consider `CCOC(=O)c1cn2nc(OP(=S)(OCC)OCC)cc2nc1C`, for which the Potency entry in assay [15], in [1], in [5], in [16], in assay [18] and in assay [8] was “inactive” in each case. The Potency result in [9] and in assay [19] was “inactive” throughout. Moreover, the Potency in assay [10] is 30.6 µM (active); in assay [14], 35.6 µM (active).

Consider `O=S(=O)(c1ccccc1)c1ccccc1`, for which the Potency result in assay [15], in assay [1], in assay [5], in assay [16], in assay [7] and in assay [18] was “inactive” each time. Further, the Potency result in [8], in [9], in assay [10] and in [14] was “inactive” each time. The molecule was called inactive in assay [6] and in assay [17].

For `CN(C)c1ccc(N=O)cc1`, the Potency was 68.8 µM (active) and 61.1 µM (active) in assay [15]; 44.7 µM (active) and 27.3 µM (active) in assay [18]; 7.72 µM (active) and 8.63 µM (active) in assay [20]; 54.6 µM (active) and 61.1 µM (active) in assay [19]; 21.8 µM (active) and 9.69 µM (active) in assay [10]. Besides, the Potency entry in assay [4], in assay [5], in [16], in assay [7], in [8] and in assay [9] was “inactive” in each case. Further, the Potency result in assay [14] was “inactive”. The molecule was classed as inactive in assay [6].
